# Several values for one entry are separate records, joined by “and”; a condition that tells them apart may be missing. Identical values can stand only once. For part of these data: Results with a measured potency or affinity are listed apart. Activity calls are given as the source filed them. Unless noted, the rule behind the calls is not given here.
# What was measured:
# [1] = blockers of polyQ-driven CASP3 activation – cell-based (AID 1583); conditions: polyglutamine-induced caspase-3 activation, cell assay; stronger effect = higher value;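 tested at 10 µM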
# [2] = yeast 75Q aggregation reduction – 75Q-TubU reporter (AID 1593); conditions: Yeast 75Q polyglutamine aggregation reporter
# [3] = restoration of touch response, mutant HTT neurons – whole organism, C. elegans mechanosensory neurons, N-terminal huntingtin (AID 1599); conditions: C. elegans polyQ-huntingtin mechanosensory neurons, stronger effect = higher value
# [4] = blockers of cytochrome c efflux from mitochondria – biochemical, purified mitochondria (AID 1603); conditions: stronger effect = lower value;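 note: mouse liver mitochondria challenged with calcium chloride; signal normalized to the plate average as 100%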
# [5] = polyglutamine aggregate formation blockers (AID 1604); conditions: polyglutamine-induced protein aggregation inhibition assay; stronger effect = higher value; tested at 2.5 µM
# [6] = glutamate transport activators, MN-1 cells, MN-1 cell line (AID 1612); conditions: MN-1 motor neuron cells, stronger effect = higher value;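 note: tested at 1 µM final; 0% = mean of DMSO vehicle wells on each plate; positive means more glutamate uptake than control and negative means less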
# [7] = 75Q-TubH aggregate inhibition, S. cerevisiae, yeast (AID 1616); conditions: S. cerevisiae 75Q-TubH polyglutamine aggregation suppression; stronger effect = higher value
# [8] = compounds altering circadian rhythm period length – cell-based, LOPAC library, luminescence reporter (AID 2774); conditions: circadian reporter cells, at 7 µM, actives lie on both sides;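 note: values are relative to mean of DMSO wells on each plate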
# [9] = tested on: Hepatitis C virus NS3 helicase; experiment: blockers of NS3h binding to ssDNA – biochemical, fluorescence polarization, LOPAC1280 library, primary screen (AID 687035; in the data active = inhibition above about 37%); conditions: Purified HCV NS3 helicase, Cy5-dT15 ssDNA binding fluorescence polarization; stronger effect = higher value; concentration not given here
# [10] = compounds altering Cy5-DNA-NS3h complex signal – biochemical, LOPAC1280, artefact control for HCV NS3 helicase inhibitor project (AID 687037); conditions: Cy5-DNA-NS3h complex fluorescence interference counterscreen
# [11] = signal quenchers or enhancers, Cy5 substrate/SSB – biochemical, NIH Clinical Collection, E. coli SSB, artefact control for HCV NS3 helicase inhibitor project (AID 743268); conditions: Cy5-oligo bound E. coli SSB, fluorescence interference
# [12] = tested on: Hepatitis C virus NS3 helicase; experiment: blockers of NS3h binding to DNA – biochemical, fluorescence polarization, NIH Clinical Collection, primary screen (AID 743270); conditions: NS3 helicase binding to Cy5-dT15 DNA, stronger effect = higher value, concentration not given here
# [13] = target: Single-stranded DNA-binding protein (Escherichia coli (strain K12)) (UniProt P0AGE0); experiment: SSB-ssDNA binding inhibitors – biochemical, fluorescence polarization, NIH Clinical Collection, counter-screen for HCV NS3 helicase inhibitor project (AID 743271; in the data active = inhibition above about 28%); conditions: E. coli SSB-DNA binding, stronger effect = higher value, concentration not given here
# [14] = compounds distorting NS3 helicase fluorescence signal – biochemical, NIH Clinical Collection, artefact control for HCV NS3 helicase inhibitor project (AID 743272); conditions: fluorescence interference counterscreen, HCV NS3 helicase assay; stronger effect = lower value;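 note: HCV NS3 helicase with a Cy5 labelled single stranded DNA probe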
# [15] = blockers of cellular phospholipid synthesis – cell-based, LOPAC library, screen 4, primary screen (AID 1347384); conditions: animal cells, phospholipid biosynthesis inhibition screen; at 10 µM
# [16] = growth inhibition, single agent or in combination, cell-based, chromothripsis tumors, cisplatin or BGB combos (AID 1671449; in the data active = inhibition above about 80%;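 note: cells exposed for 96 hours; 0% = vehicle DMSO and 100% = killing by high DMSO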); conditions: LFS_MB_P medulloblastoma cells
# [17] = growth inhibition, single agent and combos, cell-based, chromothripsis tumors, cisplatin or BGB combos (AID 1671450; in the data active = inhibition above about 80%;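 note: cells exposed to compound for four days; 0% = vehicle DMSO and 100% = cell killing by high DMSO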); conditions: HDN33 neuroblastoma cells, stronger effect = higher value
# [18] = growth inhibition, single agents and combos, HTB85, cell-based, BGB or cisplatin IC20 combos, synergistic combos for chromothripsis tumors (AID 1671453; in the data active = inhibition above about 80%;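 note: cells exposed for 96 hours before readout; 0% = vehicle DMSO and 100% = high DMSO killing control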); conditions: HTB85 osteosarcoma cells, drug combinations, stronger effect = higher value
# [19] = growth inhibition, MDA-MB-436, cell-based, BGB or cisplatin combos, synergistic combos for chromothripsis tumors (AID 1671458); conditions: MDA-MB-436 breast carcinoma growth inhibition, drug combinations, stronger effect = higher value;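 note: cells exposed for 96 hours; 0% = vehicle DMSO and 100% = killing by high DMSO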
# [20] = BT084 cell growth, single and combined drugs, ICGC_MB145, cisplatin and BGB IC40 combos (AID 1671461; in the data active = inhibition above about 80%;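 note: cells exposed to drugs for 96 hours; 0% = vehicle DMSO and 100% = high DMSO full killing control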); conditions: BT084 medulloblastoma cells, drug combinations, stronger effect = higher value
smiles,measurement,setting,value
CCCC(CCC)C(=O)O,inhibition,[1],28.5%
same,score,[2],1.39
same,rescue above control,[3],2.58
same,cytochrome c release ratio,[4],0.86
same,inhibition of aggregation,[5],40.9%
same,glutamate uptake change,[6],-8.08%
same,aggregation suppression score,[7],0.716
same,period change,[8],0.1 h (inactive)
same,inhibition,[9],0% (inactive)
same,fluorescence ratio (interference),[10],1 (inactive)
same,fluorescence ratio,[11],1.04 (inactive)
same,inhibition,[12],-1.36% (inactive)
same,inhibition,[13],-1.24% (inactive)
same,fluorescence ratio,[14],0.99 (inactive)
same,outcome,[15],inactive
same,inhibition,"[16]; at 0.5 µM, stronger effect = higher value",-13.2% (inactive) and -3.77% (inactive)
same,inhibition,"[16]; measured here: combination with BGB IC20, at 0.005 µM",-6.05% and -4.21%
same,inhibition,"[16]; measured here: combination with BGB IC40, at 0.005 µM",-31.2% and 0.129%
same,inhibition,"[16]; measured here: combination with BGB IC40, at 0.05 µM",-32.2% and 12.9%
same,inhibition,"[16]; measured here: combination with cisplatin, at 0.5 µM, stronger effect = higher value",-39.1% and -9.89%
same,inhibition,"[16]; measured here: combination with cisplatin, at 5 µM, stronger effect = higher value",-24.7% and -24.2%
same,inhibition,"[17]; BGB combo, at 5 µM",-30.6% and 8.86%
same,inhibition,[17]; at 0.5 µM,-23.5% (inactive) and 13.8% (inactive)
same,inhibition,"[17]; cisplatin combo, at 5 µM",-2.31% and 15.6%
same,inhibition,"[17]; measured here: with BGB IC20 combination, at 0.5 µM",-33% and 14.7%
same,inhibition,"[17]; measured here: with cisplatin IC20 combination, at 0.5 µM",0.437% and 10.4%
same,inhibition,"[17]; single agent, at 5 µM",-20.1% and 11%
same,inhibition,[18]; at 0.5 µM,-8.02% (inactive) and 3.4% (inactive)
same,inhibition,"[18]; measured here: with BGB IC20, at 0.5 µM",-18.9% and -3.5%
same,inhibition,"[18]; measured here: with BGB IC20, at 5 µM",53.9% and 3.4%
same,inhibition,"[18]; measured here: with cisplatin IC20, at 0.5 µM",-4.12% and 2.48%
same,inhibition,"[18]; measured here: with cisplatin IC20, at 5 µM",-47.8% and -2.5%
same,inhibition,"[18]; single agent, at 5 µM",-17.1% and 13.4%
same,inhibition,[19]; at 0.5 µM,-30.4% (inactive) and 1.93% (inactive)
same,inhibition,"[19]; measured here: BGB combination, at 0.5 µM",-29.6% and 4.62%
same,inhibition,"[19]; measured here: BGB combination, at 5 µM",-20.8% and 1.95%
same,inhibition,"[19]; measured here: cisplatin combination, at 0.5 µM",-40.6% and 3.21%
same,inhibition,"[19]; measured here: cisplatin combination, at 5 µM",-25.9% and 1.52%
same,inhibition,[20]; at 0.5 µM,-33.9% (inactive) and -3.36% (inactive)
same,inhibition,"[20]; cisplatin combination, at 0.5 µM",-10.5% and -11.6%
same,inhibition,"[20]; cisplatin combination, at 5 µM",-5.4% and -1.37%
same,inhibition,"[20]; measured here: BGB IC40 combination 0.05 uM, at 0.05 µM",-20.5% and -59.5%
same,inhibition,"[20]; single agent, at 5 µM",-18.9% and -8.84%
COC(=O)C1=C(C)NC(C)=C(C(=O)OC)C1c1ccccc1[N+](=O)[O-],inhibition,[1],28.5%
same,score,[2],0.82
same,rescue above control,[3],8.1
same,cytochrome c release ratio,[4],0.98
same,inhibition of aggregation,[5],15.2%
same,glutamate uptake change,[6],-6.86%
same,aggregation suppression score,[7],0.369
same,period change,[8],-0.175 h (inactive)
same,inhibition,[9],-1% (inactive)
same,fluorescence ratio (interference),[10],1 (inactive)
same,fluorescence ratio,[11],0.94 (inactive)
same,inhibition,[12],-1.19% (inactive)
same,inhibition,[13],1.44% (inactive)
same,fluorescence ratio,[14],0.9 (inactive)
same,outcome,[15],inactive
CN1C(=O)CC[C@H]1c1cccnc1,inhibition,[1],25.7%
same,score,[2],1.01
same,rescue above control,[3],-5.98
same,cytochrome c release ratio,[4],0.78
same,inhibition of aggregation,[5],72.2%
same,glutamate uptake change,[6],11.3%
same,aggregation suppression score,[7],1.36
same,period change,[8],0.1 h (inactive)
same,inhibition,[9],-2% (inactive)
same,fluorescence ratio (interference),[10],1 (inactive)
same,fluorescence ratio,[11],1.01 (inactive)
same,inhibition,[12],5.15% (inactive)
same,inhibition,[13],6.83% (inactive)
same,fluorescence ratio,[14],0.91 (inactive)
same,outcome,[15],inactive
COC(=O)C1=C(C)NC(C)=C(C(=O)OCCN(C)Cc2ccccc2)C1c1cccc([N+](=O)[O-])c1 (configuration not stated),inhibition,[1],5.3%
same,score,[2],1.16
same,rescue above control,[3],19.4
same,cytochrome c release ratio,[4],1.07
same,inhibition of aggregation,[5],11.1%
same,glutamate uptake change,[6],-14.8%
same,aggregation suppression score,[7],0.61
same,period change,[8],-0.09 h (inactive)
same,inhibition,[9],3% (inactive)
same,fluorescence ratio (interference),[10],1 (inactive)
same,fluorescence ratio,[11],1.15 (inactive)
same,inhibition,[12],-1.36% (inactive)
same,inhibition,[13],7.91% (inactive)
same,fluorescence ratio,[14],0.91 (inactive)
same,outcome,[15],inactive
CN(C)C(=O)C(CCN1CCC(O)(c2ccc(Cl)cc2)CC1)(c1ccccc1)c1ccccc1,inhibition,[1],18.5%
same,score,[2],1.94
same,rescue above control,[3],1.56
same,cytochrome c release ratio,[4],0.99
same,inhibition of aggregation,[5],7.94%
same,glutamate uptake change,[6],44.5%
same,aggregation suppression score,[7],1.13
same,period change,[8],-0.235 h (inactive)
same,inhibition,[9],-4% (inactive)
same,fluorescence ratio (interference),[10],1 (inactive)
same,fluorescence ratio,[11],1.06 (inactive)
same,inhibition,[12],-6.82% (inactive)
same,inhibition,[13],-5.05% (inactive)
same,fluorescence ratio,[14],1.01 (inactive)
same,outcome,[15],inactive
NC(=O)c1cccnc1,fluorescence ratio,[11],1.01 (inactive)
same,inhibition,[12],0.66% (inactive)
same,inhibition,[13],-1.97% (inactive)
same,fluorescence ratio,[14],1.01 (inactive)
CC(C(=O)O)c1cccc(C(=O)c2ccccc2)c1 (configuration not stated),inhibition,[1],-50.9%
same,score,[2],1.03
same,rescue above control,[3],17.1
same,cytochrome c release ratio,[4],1.12
same,inhibition of aggregation,[5],74.7%
same,glutamate uptake change,[6],-7.92%
same,aggregation suppression score,[7],0.564
same,period change,[8],-0.125 h (inactive)
same,inhibition,[9],-5% (inactive)
same,fluorescence ratio (interference),[10],1 (inactive)
same,inhibition,[12],-1.36% (inactive)
same,inhibition,[13],1.05% (inactive)
same,fluorescence ratio,[14],0.96 (inactive)
same,outcome,[15],inactive
CCCC(=O)Nc1ccc(OCC(O)CNC(C)C)c(C(C)=O)c1 (configuration not stated),inhibition,[1],-2.9%
same,score,[2],1.34
same,rescue above control,[3],-8.24
same,cytochrome c release ratio,[4],0.94
same,inhibition of aggregation,[5],0%
same,glutamate uptake change,[6],-19.3%
same,aggregation suppression score,[7],1.28
same,fluorescence ratio,[11],0.9 (inactive)
same,inhibition,[12],-3.18% (inactive)
same,inhibition,[13],-5.82% (inactive)
same,fluorescence ratio,[14],1.03 (inactive)
